Results from PubChem BioAssay (NCI).
Compounds without any hit were thinned out: in the full panel of roughly 79,000, 15% have a hit. Unmarked numbers belong to inactive results. Activity calls are given as the source filed them. Cut-off read from the data, not from the text of the source: active = growth inhibition above about 70%; inactive = the rest.

What was measured:
[1] = NCI Yeast Anticancer Drug Screen. Data for the rad50 strain (AID 155);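 note: 0% = growth of vehicle-only cultures of the same strain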; settings: S. cerevisiae rad50 strain growth inhibition, hits give high values
Summary of the method: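 DNA repair mutant yeast, compound exposure, growth read-out; inhibition is taken relative to vehicle.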

[2] = NCI Yeast Anticancer Drug Screen. Data for the mec2-1 strain (AID 157); settings: S. cerevisiae mec2-1 strain, hits give high values
Summary of the method: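 Yeast mec2-1 mutant treated with compound. Readout: growth inhibition vs vehicle controls.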

[3] = NCI Yeast Anticancer Drug Screen. Data for the sgs1 mgt1 strain (AID 161);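 note: 0% = growth of cultures given vehicle only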; settings: S. cerevisiae sgs1 mgt1 strain, hits give high values
Summary of the method: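 Genetically altered yeast, compound exposure, growth inhibition relative to vehicle.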

[4] = NCI Yeast Anticancer Drug Screen. Data for the cln2 rad14 strain (AID 165);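 note: 0% = growth equal to vehicle treated cultures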; settings: S. cerevisiae cln2 rad14 strain, hits give high values
Summary of the method: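 cln2 rad14 yeast strain; compound exposure; growth inhibition read vs vehicle controls.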

[5] = NCI Yeast Anticancer Drug Screen. Data for the bub3 strain (AID 167); settings: S. cerevisiae bub3 mutant strain, hits give high values
Summary of the method: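 In this screen, a yeast mutant lacking normal mitotic checkpoint function is challenged with compound. Relative growth versus vehicle gives the inhibition value.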

[6] = NCI Yeast Anticancer Drug Screen. Data for the mlh1 rad18 strain (AID 175); settings: S. cerevisiae mlh1 rad18 strain growth inhibition, hits give high values
Summary of the method: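 Yeast w/ defined DNA-repair lesions; compound exposure; growth vs vehicle controls → % inhibition.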

[7] = at 5.0 µM (retest, dose inferred, filed as 0.5)
[8] = at 50.0 µM (retest, dose inferred, filed as 5.0)

| Structure (SMILES) | growth inhibition [1, 7] | growth inhibition [1, 8] | growth inhibition ([1]; at 50.0 µM) | growth inhibition [2, 7] | growth inhibition [2, 8] | growth inhibition ([2]; at 50.0 µM) | growth inhibition [3, 7] | growth inhibition [3, 8] | growth inhibition ([3]; at 50.0 µM) | growth inhibition [4, 7] | growth inhibition [4, 8] | growth inhibition ([4]; at 50.0 µM) | growth inhibition [5, 7] | growth inhibition [5, 8] | growth inhibition ([5]; at 50.0 µM) | growth inhibition [6, 7] | growth inhibition [6, 8] | growth inhibition ([6]; at 50.0 µM) |
| --- | --- | --- | --- | --- | --- | --- | --- | --- | --- | --- | --- | --- | --- | --- | --- | --- | --- | --- |
| Cc1nn(C(=S)S)c(C)c1N=Nc1cccc(F)c1 | 15% | 29% | 88.2% (active) | -1% | 18% | 46.1% | 5% | -1% | 88.6% (active) | 1% | 5% | 24.4% | -1% | 7% | 72.5% (active) | -1% | 21% | 90% (active) |
| CCOC(=O)CSC(=S)Nc1ccc(Cl)cc1 | 0% | 88% (active) | 88.9% (active) | -2% | 91% (active) | 21.1% | 5% | 95% (active) | 87.5% (active) | -5% | 36% | -26.8% | -9% | 61% | 50.5% | – | – | – |
| Nc1ccc(S(=O)(=O)N2CCCc3ccccc32)cc1 | 5% | 20% | 83.7% (active) | 7% | 21% | 56.9% | 4% | 34% | 84% (active) | 2% | 23% | 74.2% (active) | 3% | 28% | 82% (active) | 7% | 40% | 74.4% (active) |
| O=C1c2ccccc2C(=O)c2c(OCCOCCO)cccc21 | 6% | 70% (active) | 86.2% (active) | 3% | 18% | 23.9% | 2% | 31% | 18% | -3% | 21% | 24.6% | -6% | 17% | 37.6% | 1% | 65% | 39.6% |
| Oc1ccccc1/C=N\N=C\c1ccccc1O | 5% | -22% | 8.75% | -10% | -3% | 3.5% | 4% | 4% | -10.8% | 7% | -3% | 37.2% | -70% | 6% | 0.8% | 2% | 0% | 13.2% |
| CC1(C)CC(=O)C(C(c2ccc3c(c2)OCO3)N2CCOCC2)C(=O)C1 (configuration not stated) | -22% | -17% | 99.2% (active) | 9% | -13% | 99.5% (active) | -21% | 4% | 99.3% (active) | -9% | 3% | 98.2% (active) | 20% | -11% | 98.8% (active) | – | – | – |
| O=[N+]([O-])c1ccc(CC(c2ccc([N+](=O)[O-])cc2)(c2ccc([N+](=O)[O-])cc2)c2ccc([N+](=O)[O-])cc2)cc1 | 2% | -3% | 5.05% | 1% | 1% | 12.6% | 1% | -16% | -19.3% | 5% | -20% | 8.7% | 5% | 4% | 41% | – | – | – |
| CCCC/C=C1\CCC(CN2CCOCC2)C1=O (configuration not stated) | 56% | 100% (active) | 90.5% (active) | 39% | 100% (active) | 92.8% (active) | 43% | 100% (active) | 91.4% (active) | 44% | 98% (active) | 90.8% (active) | 69% | 100% (active) | 91.2% (active) | 61% | 98% (active) | 90.7% (active) |
| COc1cc(-c2ccc(-[n+]3nc(Cc4ccc5c(c4)OCO5)nn3-c3ccccc3)c(OC)c2)ccc1-[n+]1nc(Cc2ccc3c(c2)OCO3)nn1-c1ccccc1 | 4% | 41% | 68.8% | 1% | 46% | 91.9% (active) | 1% | 49% | 92.6% (active) | 2% | 22% | 37.1% | -1% | 60% | 83.4% (active) | – | – | – |
| COC(=O)/C(C#N)=C(/SC)N(C)C | 4% | 7% | 4.35% | 8% | 15% | 4.1% | 2% | 10% | -10.3% | 6% | 7% | 38.6% | 0% | 7% | 2.55% | 12% | 11% | -10.3% |
| C[n+]1c2ccccc2cc2[nH]c3ccccc3c21 | 84% (active) | 93% (active) | 74% (active) | 86% (active) | 96% (active) | 78.6% (active) | 89% (active) | 98% (active) | 79.7% (active) | 63% | 75% (active) | 64.8% | 84% (active) | 84% (active) | 72.7% (active) | – | – | – |
| O=C(O)c1ccc(NCc2c(O)ccc3ccccc23)cc1 | 5% | 26% | 4% | 9% | 29% | 17.4% | 11% | 15% | 45.2% | -3% | 15% | -13.9% | 4% | 28% | 48.1% | 9% | 26% | 19.1% |
| COc1ccc2c(c1)C1(C)CCCC(C)(C(=O)O)C1CC2 (configuration not stated) | -8% | 99% (active) | 99.5% (active) | -7% | 99% (active) | 99.5% (active) | 1% | 99% (active) | 99.6% (active) | -103% | 99% (active) | 96.8% (active) | -8% | 93% (active) | 99% (active) | 2% | 98% (active) | 99.5% (active) |
| CC(=O)OC1CCC2(C)C(=CCC3C2CCC2(C)C3CC(C(N)=O)C2C(C)=O)C1 (configuration not stated) | -2% | 25% | 49% | 1% | 79% (active) | 14.6% | 6% | 75% (active) | 76.8% (active) | -3% | 57% | 61.6% | 9% | 97% (active) | 7.4% | -1% | 70% (active) | 59.3% |
| CC(C)Cc1cc2c(cc1O)CCC1C2CC[C@@]2(C)C1CC[C@@H]2O (some centres not stated) | -10% | 97% (active) | 75.8% (active) | -17% | 95% (active) | 80.4% (active) | -12% | 97% (active) | 86.5% (active) | -22% | 98% (active) | 89.3% (active) | -34% | 97% (active) | 87% (active) | -11% | 97% (active) | 88.4% (active) |
| CC(C)C(C)(C(=O)O)C(C)C | 0% | 1% | 13.8% | 3% | 2% | 2.1% | 2% | 3% | 5.6% | -3% | 4% | 67% | -1% | 0% | -5.5% | – | – | – |
| C=CCOC(=O)CC(OC(C)=O)C(CC)CC(C)C (configuration not stated) | 0% | 26% | 24.4% | -1% | 12% | 19.1% | -6% | 3% | 18.3% | 2% | 20% | 80.7% (active) | 3% | 15% | 40.3% | 0% | 12% | 27.9% |
| Nc1ccc(C(=O)Oc2cccccc2=O)cc1 | 3% | 36% | 82% (active) | 2% | 32% | 42.9% | 7% | 52% | 91.5% (active) | 3% | 20% | 16.1% | -1% | 32% | 77.2% (active) | 4% | 78% (active) | 95.4% (active) |
| c1c2c(cc(-n3nnc4c3CCCCCC4)c1-n1nnc3c1CCCCCC3)CCCCCC2 | 30% | 30% | 89.4% (active) | 26% | 26% | 90.5% (active) | 23% | 23% | 89.5% (active) | 17% | 17% | 91.1% (active) | 7% | 7% | 90.4% (active) | 27% | 27% | 87.3% (active) |
| CCOC(=O)CC1(C)C(=O)CCCC1=O | 3% | -2% | -3.7% | -2% | -2% | 2% | 0% | 0% | 3.65% | 0% | -2% | -27.5% | -5% | -2% | -6.7% | -3% | -156% | -1% |
